Screening results from PubChem BioAssay.
Only some compounds are listed: those with a hit (about 12% of all), similar ones and a draw of the others.
HP1b chromo inh = inhibitors of HP1-beta chromodomain binding to methylated histone tails. 390,000 compounds, 0.56% hits. Potency, µM (series often up to 114 µM), inactives show at the highest dose activity change, negative = inhibition, actives largely listed as inhibitors. AlphaScreen HP1-beta / biotin-H3K9me3 peptide binding. AID 540317. P83916; also: nearly all actives have a fitted effect of over 70% in size
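AlphaScreen: HP1-beta (50 nM) preformed 30 min with biotin-H3(1-18)K9me3 peptide (50 nM) in PBS pH 7.4, 0.01% Tween-20. Compound added for 30 min at RT, then streptavidin donor/nickel chelate acceptor beads (10 ug/mL) for 30 min.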
JMJD2A Tudor = blocks the human JMJD2A Tudor domain. O75164. AlphaScreen JMJD2A-Tudor / H3K4me3 peptide binding. AID 504339. 390,000 compounds, 4.4% hits. Potency, µM (highest dose often 114 µM), without a hit: top-dose activity change, negative = inhibition, most hits filed as inhibitors; also: % is scaled to controls: 0 for no effect and ±100 for the full control effect; nearly all actives have a fitted effect of over 50% in size
TDP1 block = inhibitors of human tyrosyl-DNA phosphodiesterase TDP1; 350,000 compounds, 0.28% hits; Potency, µM (doses to about 130 µM), without a hit: top-dose activity change, negative = inhibition, actives largely listed as inhibitors; recombinant TDP1, AlphaScreen DNA substrate cleavage; Q9NUW8; AID 485290; also: % is scaled to controls: 0 for no effect and ±100 for the full control effect; nearly all actives have a fitted effect of over 40% in size
Target sequence (Q9NUW8 whole entry, looked up): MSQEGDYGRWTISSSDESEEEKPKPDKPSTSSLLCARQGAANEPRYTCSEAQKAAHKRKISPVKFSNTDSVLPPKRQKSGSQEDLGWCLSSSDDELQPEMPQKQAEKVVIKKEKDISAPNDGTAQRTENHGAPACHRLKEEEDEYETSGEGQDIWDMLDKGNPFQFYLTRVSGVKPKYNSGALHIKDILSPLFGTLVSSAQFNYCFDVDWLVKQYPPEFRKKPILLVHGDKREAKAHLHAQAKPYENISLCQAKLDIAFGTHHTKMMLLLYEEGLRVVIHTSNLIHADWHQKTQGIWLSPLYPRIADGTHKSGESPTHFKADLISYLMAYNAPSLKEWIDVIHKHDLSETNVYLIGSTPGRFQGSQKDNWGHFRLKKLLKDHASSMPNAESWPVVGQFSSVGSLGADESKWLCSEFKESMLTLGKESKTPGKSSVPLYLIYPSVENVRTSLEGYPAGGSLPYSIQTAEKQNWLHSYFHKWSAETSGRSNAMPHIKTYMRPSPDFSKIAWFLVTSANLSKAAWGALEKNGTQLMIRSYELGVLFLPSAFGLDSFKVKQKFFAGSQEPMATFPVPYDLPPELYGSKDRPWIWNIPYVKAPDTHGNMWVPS
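Recombinant E. coli-expressed Tdp1 (1 nM) preincubated with compound 15 min at RT, then 5'-biotin/3'-phosphotyrosine-FITC DNA substrate (15 nM) added for 5 min. AlphaScreen beads (10 ug/ml) added, 10 min RT; tyrosine-FITC cleavage read as signal loss.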
BAZ2B inh = blocks human BAZ2B; Q9UIF8; AlphaScreen BAZ2B-H3K14Ac peptide displacement; Potency, µM (top dose mostly 114 µM), for the others: top-dose activity change, negative = inhibition, hits mostly inhibitors; 360,000 compounds, 4.4% hits; AID 504333; also: % is scaled to controls: 0 for no effect and ±100 for the full control effect; nearly all actives have a fitted effect of over 60% in size
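Protein-peptide AlphaScreen: BAZ2B 50 nM, b-H3K14Ac 50 nM, 1x PBS pH 7.4 + 0.01% Tween-20. Preincubation 30 min RT; cpd 30 min RT (top 110 uM); beads 20 min RT, light-protected.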
Sfp PPTase inh = inhibitors of Bacillus subtilis Sfp phosphopantetheinyl transferase. Biochemical Sfp PPTase activity, qHTS. Potency, µM, for inactives: largest response in the series, negative = inhibition, usual class: inhibitors. 310,000 compounds, 3.5% hits;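 also: the enzyme is Sfp with the accession as filed and its product quenches rhodamine fluorescence; 0% = enzyme reaction without inhibitor and -100% = no enzyme wells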
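Buffer: 50 mM Hepes-Na pH 7.6, 10 mM MgCl2, 0.01% Nonidet P-40, 0.01% BSA. Enzyme 15 nM, pre-exposed to compound 15 min; substrates then added and fluorescence change tracked over 30 min.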
G9a block = blocks human histone lysine methyltransferase G9a; Potency, µM (doses to about 102 µM), without a hit: top-dose activity, negative = inhibition, actives largely listed as inhibitors; Q96KQ7; G9a H3K9 monomethylation, AlphaScreen, 2 h; 350,000 compounds, 8.8% hits; also: % is scaled to controls: 0 for no effect and ±100 for the full control effect; nearly all actives have a fitted effect of over 75% in size
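Chemiluminescent proximity detection of H3K9 monomethylation, read after 10 min bead incubation in the dark. Reaction: 20 nM G9a, 500 nM biotin-H3K9 peptide, 20 uM SAM cofactor, 2 h, room temperature, following 15 min enzyme-compound preincubation.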
Starred values were filed as active, the others as inactive; ? = inconclusive; nt = no result shown; [ ] = remark or other dose. Calls follow the shape of the dose curve; as a rule, active = well fitted curve in the direction sought with a large enough effect; inconclusive = small, poorly fitted or top-dose-only effect, or another doubt; inactive = no such curve, though single readings can be large; an effect the other way counts as inactive or inconclusive. Potency is read from the fitted curve at half-maximal effect.

SMILES | HP1b chromo inh | JMJD2A Tudor | TDP1 block | BAZ2B inh | Sfp PPTase inh | G9a block
Cn1cnc(S(=O)(=O)N2CCC(C(=O)N3CCN(c4ccccc4F)CC3)CC2)c1 | 20% | 2% | 1% | -10% | nt | 2%[12.7 µM]
CCOC(=O)c1c(C)[nH]c(O)c1C=Nc1ccc(Cl)cc1 | ? | -35% | 8% | -34% | ? | 50µM*
Cc1ccc(C(=O)NCCCNCCCN(C)C)cn1 | -2% | 50µM* | -1% | ? | 23% | ?
CCCCSc1nc2c(cc1C#N)CCC2 | 203% | 154% | 1% | 198% | ? | 4µM*
Cc1csc2c(N3CCN(C(=O)c4ccc(C(C)(C)C)cc4)CC3)ncnc12 | 21% | -18% | 5% | -23% | -18% | -2%
Cc1cc(NC(=O)Cn2cnc3sccc3c2=O)no1 | 15% | -4% | 1% | nt | nt | nt
COc1ccc(C2C(C#N)=C(N)SC(N)=C2C#N)cc1OC | 6% | 56µM* | 11% | -11% | ? | ?
COc1ccc(OCc2nnc(SCC(=O)Nc3ccccc3Cl)o2)cc1 | 34% | 11% | 5%[0.0935 µM] | 0% | 20% | -2%
COc1cc(N2C(=O)C=CC2=O)ccc1N1C(=O)C=CC1=O | ? | 4.5µM* | nt | nt | nt | nt
c1ccc(N2CCN(Cc3ccsc3)CC2)nc1 | ? | 3.2µM* | -3% | 79µM* | -13% | 14µM*
c1ccc(Oc2cccc(CN3CCCCC3)c2)cc1 | 10% | -12% | 2% | ? | -3% | -10%
O=C(O)/C(=C/c1ccco1)NC(=O)c1ccccc1 | -3% | ? | ? | -30% | -19% | 45µM*
S=c1[nH]nc(-c2cccnc2)n1/N=C/c1ccc(Br)s1 | 56% | 5.6µM* | nt | -36% | 4% | ?
FC(F)(F)c1ccccc1Nc1nccs1 | 57% | 50µM* | nt | -2% | -13% | ?
c1ccc2c(c1)OCC(c1nnc3sc(-c4cnccn4)nn13)O2 (centres undefined) | -25% | -26% | 6% | 5% | 20µM* | 7.9µM*
O=C(NCc1ccccc1)c1ccc(CSc2nc3cccnc3n2Cc2ccccc2F)cc1 | ? | 5.6µM* | 1% | 22µM* | nt | 3.5µM*
O=C(COC(=O)c1cc([N+](=O)[O-])ccc1NCc1ccccc1Cl)NCC(F)(F)F | 14% | -9% | 3% | -7% | -2% | 22%[59 µM]
O=C(O)c1ccc(N2CCCCC2)cc1O | 37% | -8% | 5% | -5% | -3% | nt
Cc1cc2[nH]ncc2cc1NC(N)=S | 44% | -4% | 0% | -1% | -11% | 11%
CCCCN(C)C/C(O)=C(\C#N)c1nc(-c2ccccc2)cs1 | -3% | ? | 4% | ? | -23% | 40µM*
CCOC(=O)C(NC(=O)N(C)C)(Nc1sc(C)c(CC)c1C#N)C(F)(F)F (centres undefined) | -9% | -28% | 5% | -3% | 45µM* | 8.9µM*
Cc1cccc(N2CCN(S(=O)(=O)c3cc(Cl)ccc3Cl)CC2)c1C | 32% | 4% | -5% | -2% | nt | 3%[59 µM]
O=C(O)c1ccc(S(=O)(=O)c2ccc(Sc3ccc(C(=O)O)c(C(=O)O)c3)cc2)cc1 | 16% | -14% | 0% | 50µM* | 4% | 45µM*
Cc1ccnc(NS(=O)(=O)c2ccc(NC(=O)C3CCCCC3)cc2)n1 | 9% | -6% | 4% | -4% | 1% | ?
Cc1ccc(SCC(=O)NC2CCCCCC2)cc1 | 22% | -3% | 0% | 14% | 6% | 36%
SMILES | HP1b chromo inh | JMJD2A Tudor | TDP1 block | BAZ2B inh | Sfp PPTase inh | G9a block
C[n+]1c(/C=C/c2ccc3c(c2)OCO3)ccc2ccccc21 | -13% | ? | 4% | ? | -22% | ?
CCN(C(=O)CSc1nc2ccccc2n1CC(=O)N(C)C1CCCCC1)c1ccccc1 | 16% | -2% | 4% | -23% | nt | -1%[59 µM]
COc1cc(C(C2C(=O)CC(C)(C)CC2=O)C2C(=O)CC(C)(C)CC2=O)ccc1OC(C)=O | 47% | 6% | nt | nt | nt | nt
CCCCCn1nc(C(=O)OCc2nnc(-c3ccccc3)o2)c2ccccc2c1=O | 32% | -5% | nt | -3% | nt | 35%[12.7 µM]
COc1ccc(Cc2nnc(SCC(=O)c3ccc4c(c3)OCO4)o2)cc1 | 35% | -5% | 0% | -3% | nt | -7%
O=C(O)CCc1ccc(S(=O)(=O)Nc2ccccc2N2CCCCC2)cc1 | 27% | -15% | 0% | nt | nt | nt
CC1CCCCC1NC(=O)CCNS(=O)(=O)c1ccc2c(c1)CCC(=O)N2 (centres undefined) | 21% | -21% | 0% | -4% | 1% | nt
Cc1ccc(NC(=O)CN(C)C(=O)Cc2c(Cl)cccc2Cl)cc1 | ? | -16% | -7% | -3% | 7% | -2%[59 µM]
N#C/C(=C\c1ccc(N2CCOCC2)o1)C(=O)NCCc1ccccc1 | 21% | -32% | 6% | -27% | 5% | 32µM*
Cc1nn(CC(=O)NCc2ccc(F)cc2)c2ccccc12 | 1% | -21% | 9% | -31% | nt | -45%[59 µM]
CCNC(=S)/N=C(\N)Nc1nc(C)c2cc(C)ccc2n1 | 12% | ? | nt | 11µM* | 3% | ?
COc1cccc(C2C(C(=O)Nc3ccc(Cl)cc3)=C(C)Nc3c(C(=O)Nc4ccccc4)cnn32)c1OC (centres undefined) | 33% | -28% | 3% | 12% | nt | 15%[59 µM]
CCOC(=O)c1c(C)[nH]c(C(=O)OC(C)C(=O)NC2CCCCC2C)c1C (centres undefined) | 16% | -11% | 0% | -4% | nt | -24%[59 µM]
CCCCc1cc(=O)oc2c(C)c(OCC(=O)N3CCCC3)ccc12 | 17% | -8% | 2% | 0% | 5% | nt
COc1ccc(S(=O)(=O)N2CCOCC2)cc1NC(=O)c1cccs1 | 35% | 5% | 3% | 3% | nt | 14%[12.7 µM]
COc1cc(/C=C2\C(=N)N3N=C(S(C)(=O)=O)SC3=NC2=O)ccc1OCCOc1ccc(C)cc1 | ? | -19% | nt | -32% | -20% | ?
O=C(/C=C/c1ccc(Cl)cc1)c1cccnc1 | 24% | -8% | 2% | -8% | ? | 45µM*
Cc1ccc2[nH]c(=O)c3cc(C(=O)N4CCN(c5ccccc5F)CC4)sc3c2c1 | 8% | -14% | 9% | 4% | nt | 0%[59 µM]
Cc1c(C(=O)N(C)C)c2ccc(Cl)cc2n1O | 13% | -9% | 0% | 4% | 7% | 3.2µM*
Cc1cccc(NC(=O)C(NS(=O)(=O)c2ccc3c(c2)CCC(=O)N3)c2ccccc2)n1 (centres undefined) | 25% | ? | 2% | 1% | -29% | 22µM*
